Screening data: PubChem BioAssay, several laboratories
TRPM1 prom inh: inhibitors of MITF-driven TRPM1 promoter in melanoma cells. SK-MEL-5 TRPM1 promoter luciferase, 24 h. 330,000 compounds, 0.83% hits. inhibition, % at 12.5 µM;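 active = mean inhibition across replicates of 60% or more, whatever share of single replicates reaches that level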
KKLEB cytotox: counter-screen for CF NF-kB inhibitors: cytotoxicity; 360,000 compounds, 0.36% hits; AID 602141; KKLEB CF airway cells viability, ATPlite luminescence, overnight; active compounds read low; cells stimulated with P. aeruginosa culture filtrate; activity change (cytotoxicity), % at 5 µM;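 active = corrected activity change at or below -50% at 5 µM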
ABHD5 PLIN5 PPI: ABHD5-PLIN5 protein interaction inhibition. AID 602281. Split G. princeps luciferase complementation, luminescence, 4 h. Q00G26+Q8WTS1. 360,000 compounds, 0.78% hits. inhibition, % at 4 µM;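 active = inhibition above the mean inhibition across every tested compound plus 3 SD, cut at about 22% in these data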;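 also: 0% = DMSO only wells and the 100% control is not disclosed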
HIF-2a block: blocks HIF-2a reporter activity. AID 624352. 786-0 RCC cells HIF-2a reporter, luciferase luminescence, overnight. inhibition, % at 18.8 µM. 360,000 compounds, 0.72% hits;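 active = inhibition of the luminescence signal of 40% or more relative to plate controls, in a single-dose primary screen at 18.75 µM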
Peg3 prom inh: reduces Peg3 promoter-driven luciferase expression in HeLa; HeLa PEG-Prom luciferase reporter, luminescence, overnight; inhibition, % at 20 µM; 360,000 compounds, 1.7% hits;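 active = inhibition of at least 50% at 20 µM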
CF NFkB block: blocks PAF-induced NF-kB reporter in cystic fibrosis cells; KKLEB NF-kB-GFP reporter, GFP fluorescence overnight; inhibition, % at 5 µM; 360,000 compounds, 0.86% hits;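 active = at least 50% inhibition at 5 µM, scaled per plate between neutral and stimulator controls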;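 also: PAF is a Pseudomonas aeruginosa culture filtrate used as stimulus; plate controls were PAF-stimulated DMSO wells for no effect and unstimulated DMSO wells for full effect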
* hit, by the source's call; . = no result given. Compounds with a hit are over-represented: about 3% of the library has one in this group of screens.

SMILES | TRPM1 prom inh | KKLEB cytotox | ABHD5 PLIN5 PPI | HIF-2a block | Peg3 prom inh | CF NFkB block
COC(=O)C1=Nc2ccccc2/C1=C\c1c(O)n(C)c(=O)n(C)c1=O | . | 1 | 12 | 29 | 13 | -12
CCN1/C(=C\C=C\C2=[N+](CC)c3ccccc3C2(C)C)C(C)(C)c2ccccc21 | 102* | -36 | 46* | 74* | 97* | -26
Cc1cc2c(cc1C)NP(=S)(c1ccccc1)N2 | -71 | 0 | -12 | -204 | -209 | 6
COc1cc2c(cc1OC)-c1c3c(cc4c1[C@@H](C2)N(C)CC4)OCO3 | -3 | -28 | 3 | 34 | 61* | -369
C#C[C@]1(O)[C@H](O)CC2C3CC[C@H]4C[C@@H](O)CC[C@]4(C)C3CC[C@@]21C (stereo not given in full) | . | -24 | 8 | -5 | -10 | 31
O=c1[nH]c(=S)[nH]c(O)c1N=Nc1ccc(S(=O)(=O)N2CCc3ccccc32)cc1 | 64* | -26 | -16 | 19 | 26 | 56*
Cc1cc(OC(C)C(=O)NCC(O)c2ccccc2)c2c3c(c(=O)oc2c1)CCCC3 (stereo not given) | -5 | -1 | 5 | 7 | 5 | -25
CN1CCCN(c2ccc([N+](=O)[O-])nc2)CC1 | -2 | 0 | -6 | -24 | -43 | -2
CCOc1c(Cl)cc(CNCCc2c[nH]c3ccccc23)cc1OC | 1 | -8 | 18 | -1 | 60* | 18
C[N+](C)(C)CC#CCOC(=O)Nc1cccc(Cl)c1 | 0 | 17 | 5 | -3 | 84* | -2
S=C=Nc1cccc(C2(N3CCCCC3)CCCCC2)c1 | 75* | -5 | -3 | -15 | 64* | 4
CN(C)c1ccc(/C=C/C=C/c2sc3ccccc3[n+]2C)cc1 | 63* | -9 | 5 | 0 | 29 | 22
CCCCCn1c(N)c(C(=O)NCCN2CCOCC2)c2nc3ccccc3nc21 | 2 | -1 | 5 | 22 | 25 | -11
CCN1C(=O)C(=C/C=C/c2ccco2)C(=O)N(CC)C1=S | 1 | 6 | 5 | 18 | 13 | -4
Cc1[nH]nc2ccc(-c3cncc(OC[C@@H](N)Cc4c[nH]c5ccccc45)c3)cc12 | 91* | -87* | 14 | 75* | 100* | 85*
C[N+](C)(C)CC1CCCc2ccccc2C1=O (stereo not given) | -2 | -8 | -2 | 10 | 24 | 30
O=C(O)C1C2c3ccccc3C(O)C1(C(=O)O)c1ccccc12 (stereo not given) | -18 | -2 | 0 | 13 | 6 | 25
O=C1NCN(c2ccccc2)C12CCN(C(c1ccccc1OC(F)(F)F)c1nnnn1C1CCCC1)CC2 (stereo not given) | . | -13 | -5 | 5 | 27 | 15
COc1ccc(CN2C(=O)NC(=O)/C(=C\c3ccco3)C2=O)cc1 | 13 | -13 | -8 | 42* | 29 | 23
Cc1cccc(N2C(=O)NC(=O)/C(=C/c3ccc(N4CCOCC4)cc3)C2=O)c1 | -2 | -1 | 22* | 6 | -8 | 16
O=C1NCN(c2ccccc2)C12CCN(C(c1ccccc1OC(F)(F)F)c1nnnn1-c1ccc3c(c1)OCCO3)CC2 (stereo not given) | . | -19 | 4 | 10 | 28 | 31
CCOC(=O)[C@]12Cc3c(cc(OC)c(OC)c3OC)[C@H]1N(C)C(=O)c1cc(OC)ccc12 | . | . | 23* | 27 | . | .
COC(=O)C1=C(c2ccc(OCc3ccccc3)cc2)C[C@@H]2CC[C@H]1N2C | . | -8 | 2 | -3 | 13 | 9
